Unmarked numbers belong to inactive results. Calls of active or inactive are those of the source. The call rests on the fitted dose curve; in most records, active means well fitted inhibition curve with a large enough effect; inconclusive means small, poorly fitted or top-dose-only effect; inactive means no such curve, though single readings can be large or run the other way.
Assay: qHTS assay for measurement of the activity of small molecule inhibitors on Zika virus induced Caspase-3 activity in human astrocytoma cells (AID 1224859)
Conditions: SNB-19 ZIKV-induced caspase-3/7, luminescence, 6 h; series mostly up to 45.7 µM
Excerpt: National Center for Advancing Translational Sciences [NCATS]
Johns Hopkins University School of Medicine
Increase in the Caspase-3 activity indicates an activation of apoptosis cell death pathway caused by Zika virus infection in certain types of neuronal cells including human neural progenitor cells (hNPCs), astrocytes, and astrocytoma cell line (SNB-19). This cell-based caspase-3 activity assay measures the increased caspase-3 activity in the astrocytoma cell line (SNB-19) after a 6-hour Zika virus infection with a luminescence readout. A decrease in the luminescence signal in this assay by small molecule treatment indicates an inhibitory effect of that small molecule on the Zika virus induced caspase-3 activity that may correlate with its effect on reduction of Zika virus caused cell death.
The medium for SNB-19 cells is composed of RPMI 1640 (ATCC, Cat.# 30-2001), 10% fetal bovine serum (FBS) (GE healthcare Life Sciences, Cat.# SH30071.03), and 1% Pen/Strep (Gibco, Cat.# 15140-122). A Caspase-Glo 3/7 assay kit (catalog number G8092; Promega, Madison, WI) was used to detect caspase-3 activity induced by Zika virus infection in human cells. The reagent mixture was reconstituted as described in the protocol from the manufacturer. Polystyrene tissue culture treated and PDL coated white plates were obtained from Greiner Bio-One (Monroe, NC). Cells were seeded in 384- or 1536-well assay plates and cultured at 37 C with 5% CO2 for 16 to 20 hours. The typical cell seeding density in the 1536-well plate assay is 250 cells/well in 3ul medium for SNB-19 cells in tissue culture treated plates. Compounds were added to cells and incubated for one hour before addition of ZIKV solution to cells (2 FFU/cell). After incubation at 37 C with 5% CO2 for 6 hours, the reagent mixture of Caspase-Glo 3/7 assay kit was added to each well, followed by incubation at room temperature for 30 minutes. The luminescence intensity of the assay plates was measured using a ViewLux plate reader (PerkinElmer). Data were normalized by using the cell-containing wells without ZIKV as a negative control (0% induction of caspase 3/7 activity) and wells containing ZIKV infected cells (Caspase-3 activity induced) as a positive control (100% induction of caspase 3 activity). The percentage inhibitions of the increased Caspase-3 activity by small molecule inhibitors were then calculated.

Row | Structure (SMILES) | outcome | activity change, negative = inhibition
1 | Nc1ccc(S(=O)(=O)Nc2ccccc2)cc1 | inactive | –
2 | C=CCn1c(=O)n([C@@H]2O[C@H](CO)[C@@H](O)[C@H]2O)c2nc(N)[nH]c(=O)c21 | inactive | –
3 | CC(COc1ccccc1)NC(C)C(O)c1ccc(O)cc1 (stereo not given) | inactive | –
4 | CCN(CC)CCNC(C(=O)OCCC(C)C)c1ccccc1 (stereo not given) | inactive | –
5 | Nc1ccc(S(=O)(=O)NC(=O)c2ccccc2)cc1 | inactive | –
6 | N[C@@H](CSSC[C@H](N)C(=O)O)C(=O)O | – | 23% [at 0.568 µM]
7 | CC(CN(C)C)CN1c2ccccc2CCc2ccccc21 (stereo not given) | inactive | –
8 | Oc1cccc(O)c1 | inactive | –
9 | O=S(=O)(O)NC1CCCCC1 | inactive | –
10 | Cc1cc(C(C#N)c2ccc(Cl)cc2)c(Cl)cc1NC(=O)c1cc(I)cc(I)c1O (stereo not given) | inactive | –
11 | O=C(O)[C@H](O)c1ccccc1 | inactive | –
12 | Cc1cc2c(cc1S(N)(=O)=O)S(=O)(=O)CCC2 | inactive | –
13 | c1ccc2c(CC3=NCCN3)cccc2c1 | inactive | –
14 | O=C(O)Cc1sc(-c2ccccc2)nc1-c1ccc(Cl)cc1 | inactive | –
15 | CC(=O)Oc1c(C)c(C)c2c(c1C)CC[C@@](C)(CCC[C@H](C)CCC[C@H](C)CCCC(C)C)O2 | inactive | –
16 | C[C@]12C[C@H](O)[C@H]3[C@@H](CCC4=CC(=O)CC[C@@]43C)[C@@H]1CC[C@@H]2C(=O)CO | inactive | –
17 | c1ccc(CN(CC2=NCCN2)c2ccccc2)cc1 | inactive | –
18 | CCCn1cnc2c1c(=O)n(CCCCC(C)=O)c(=O)n2C | inactive | –
19 | CCCCc1ncc(/C=C(\Cc2cccs2)C(=O)O)n1Cc1ccc(C(=O)O)cc1 | inactive | –
20 | CCCCC(CC)COC(=O)c1ccccc1O (stereo not given) | inactive | –

Row | Structure (SMILES) | outcome | activity change, negative = inhibition
21 | [Cl][In]([Cl])[Cl] | inactive | –
22 | O=c1cc(CO)occ1O | inactive | –
23 | COc1ccc2cc1Oc1cc3c(cc1OC)CC[N+](C)(C)[C@H]3Cc1ccc(cc1)Oc1c(OC)c(OC)cc3c1[C@@H](C2)[N+](C)(C)CC3 | inactive | –
24 | CC[N+](CC)(CC)CCOc1ccc(/C=C/c2ccccc2)cc1 | inactive | –
25 | CC(C)(C)c1onc(OCP(=O)(O)O)c1CC(N)C(=O)O (stereo not given) | inactive | –
26 | CN1CCC[C@@H]1Cc1c[nH]c2ccc(CCS(=O)(=O)c3ccccc3)cc12 | inactive | –
27 | C[C@@H]1CCN(C(=O)[C@H](CCCN=C(N)N)NS(=O)(=O)c2cccc3c2NC[C@H](C)C3)[C@@H](C(=O)O)C1 | inactive | –
28 | NS(=O)(=O)c1cc2c(cc1Cl)NC(CSCc1ccccc1)=NS2(=O)=O | inactive | –
29 | C=Cc1c(C)c2cc3[nH]c(cc4nc(cc5nc(cc1[nH]2)C(C)=C5CCC(=O)O)C(CCC(=O)O)=C4C)c(C)c3C=C | inactive | –
30 | N=c1c[n+](N2CCOCC2)[n-]o1 | inactive | –
31 | Nc1nc2c(ncn2CCC(CO)CO)c(=O)[nH]1 | inactive | –
32 | OCCN1CCN(CCCN2c3ccccc3Sc3ccc(Cl)cc32)CC1 | inactive | –
33 | CN1CCN(C2Cc3ccccc3Sc3ccc(Cl)cc32)CC1 (stereo not given) | inactive | –
34 | Cc1cccc(Nc2cc(Cl)nc(SCC(=O)O)n2)c1C | inactive | –
35 | CN1[C@@H]2CC[C@H]1CC(OC(=O)C(O)c1ccccc1)C2 (stereo not given in full) | inactive | –
36 | CNCC(O)c1ccc(O)c(O)c1 (stereo not given) | inactive | –
37 | C[C@H]1O[C@@H](n2cc(F)c(=O)[nH]c2=O)[C@H](O)[C@@H]1O | inactive | –
38 | COc1ccc2c(c1)C(=O)N(CCc1ccc(S(=O)(=O)NC(=O)NC3CCCCC3)cc1)C(=O)C2(C)C | inactive | –
39 | NC(=O)c1ncn([C@@H]2O[C@H](CO)[C@@H](O)[C@H]2O)n1 | inactive | –
40 | Oc1cn2c(n1)Nc1ccc(Cl)c(Cl)c1C2 | inactive | –
